The campaign covered roughly 1,300 compounds. About 1,200 (92%) were called active. So high a share suggests a set chosen from earlier hits. Some of the results follow. Results with a measured potency or affinity are listed apart. Inconclusive results are not listed. No rule for the calls is given here.
Assay: P. falciparum Dd2 growth inhibitors, dose response, SYBR Green, cherry-picked samples (AID 1159567)
Conditions: Plasmodium falciparum Dd2 growth, SYBR Green fluorescence; series mostly up to 19.5 µM

outcome, inactive:
O=C(O)C[C@@H]1C[C@@H]2c3cc(NS(=O)(=O)c4ccccc4)ccc3O[C@@H]2[C@H](CO)O1, C[C@@H]1CN([C@@H](C)CO)C(=O)c2cc(NC(=O)C3CC3)ccc2O[C@H]1CN(C)CC1CCCCC1, CCC(=O)N[C@H]1C=C[C@H](CC(=O)NCC2CCCCC2)O[C@@H]1CO, C[C@H]1CN([C@@H](C)CO)C(=O)CCCn2nncc2CO[C@H]1CN(C)C(=O)Nc1ccc(N2CCCCC2)cc1, C[C@H]1CN([C@@H](C)CO)C(=O)CCCn2cc(nn2)CO[C@@H]1CN(C)C(=O)Nc1ccc(N2CCCCC2)cc1, COc1cccc(CNC(=O)[C@H]2[C@H](CO)[C@H]3Cn4c(cccc4=O)[C@@H]2N3C(=O)C2CCCC2)c1, O=C(c1cccnc1)N1CC2(C1)[C@@H](c1ccccc1)[C@@H](CO)N2C(=O)CC1CC1, COc1ccc(CNC(=O)C[C@H]2C=C[C@@H](NS(=O)(=O)c3cccc(OC)c3)[C@@H](CO)O2)cc1, C[C@H](O)C#Cc1cnc2c(c1)C(=O)N([C@@H](C)CO)C[C@@H](C)[C@@H](CN(C)C(=O)Cc1ccncc1)O2, O=C(Nc1ccccc1F)N1C[C@@H]2[C@H](c3ccccc31)[C@H](CO)N2C(=O)C1CCOCC1, O=C(Nc1ccc(F)cc1)N1C[C@H]2[C@@H](c3ccccc31)[C@@H](CO)N2Cc1cocn1, CN(C)CC#Cc1ccc([C@@H]2[C@H](CO)N3C(=O)CN(C(=O)Cc4cccnc4)C[C@@H]23)cc1, COc1ccc(CN(C)C[C@@H]2OCc3cn(nn3)CCCC(=O)N([C@H](C)CO)C[C@H]2C)cc1, C[C@@H]1CN([C@@H](C)CO)C(=O)c2c(c3ccccc3n2C)-c2ccccc2CO[C@H]1CN(C)Cc1ccc(Cl)c(Cl)c1, O=C1CN(Cc2ccc(F)cc2)C[C@@H]2[C@@H](c3ccc(Br)cc3)[C@H](CO)N12, Cc1noc(C)c1NC(=O)Nc1ccc2c(c1)C(=O)N([C@H](C)CO)C[C@@H](C)[C@@H](CN(C)S(C)(=O)=O)O2, COc1ccc2c3c([nH]c2c1)[C@@H](CO)N(C(C)=O)CC31CN(C(=O)CN2CCOCC2)C1, COCC(=O)N1CC2(C1)CN(C(=O)CN1CCOCC1)[C@@H](CO)c1c2c2ccc(OC)cc2n1C, COCC(=O)Nc1ccc2c(c1)OC[C@@H](C)N(C(=O)NC(C)C)C[C@@H](C)[C@@H](OC)CN(C)C2=O, CCCNC(=O)Nc1ccc2c(c1)C(=O)N(C)C[C@H](OC)[C@@H](C)CN(C(=O)C1CCOCC1)[C@@H](C)CO2, COc1ccccc1S(=O)(=O)N(C)C[C@H]1OCc2cn(nn2)CCCC(=O)N([C@@H](C)CO)C[C@@H]1C, CO[C@H]1CN(C)C(=O)c2ccc(NC(=O)CC(F)(F)F)cc2OC[C@@H](C)N(CC2CC2)C[C@H]1C, COc1ccc2c3c(n(C)c2c1)[C@H](CO)N(Cc1cccnc1)CC31CN(C(=O)NC(C)C)C1, N#C[C@H]1[C@@H](c2ccccc2-c2ccccc2F)[C@@H](CO)N1C(=O)C1CCOCC1, N#C[C@@H]1[C@@H](c2ccccc2-c2ccccc2F)[C@H](CO)N1C(=O)C1CC1, N#C[C@@H]1[C@H](c2ccccc2-c2ccccc2F)[C@H](CO)N1C(=O)C1CCOCC1, C[C@@H]1CN([C@H](C)CO)C(=O)c2cc(NC(=O)CCC(F)(F)F)ccc2O[C@H]1CN(C)C(=O)NC1CCCCC1, C[C@H](CO)N1C[C@H](C)[C@@H](CN(C)C(=O)CCCN(C)C)OCc2cnnn2CCCC1=O, O=C(C[C@@H]1C=C[C@@H](NC(=O)C2CCC2)[C@H](CO)O1)NC1CCC1, CN1C(=O)c2cc(NC(=O)c3ccc4c(c3)OCO4)ccc2OC[C@@H]2O[C@@H](CC(=O)O)CC[C@@H]21, CO[C@@H]1CN(C)C(=O)c2cc(NC(C)=O)ccc2OC[C@@H](C)N(C(=O)Cc2cccnc2)C[C@H]1C, COCC#Cc1ccc([C@H]2[C@H](CO)N3C(=O)CN(C(=O)CN4CCOCC4)C[C@@H]23)cc1, CN(C)CC(=O)Nc1ccc2c(c1)[C@@H]1C[C@H](CC(=O)N3CCOCC3)O[C@@H](CO)[C@@H]1O2, C[C@H]1CN([C@@H](C)CO)C(=O)Cc2cc(NC(=O)CCC(F)(F)F)ccc2O[C@H]1CN(C)S(C)(=O)=O, CN(C)C(=O)c1cccc(-c2ccccc2[C@@H]2[C@@H](C#N)N(C(=O)C3CC3)[C@H]2CO)c1, COCC(=O)N1[C@H](C#N)[C@@H](c2ccccc2-c2ccccc2)[C@H]1CO, COCC(=O)N1[C@@H](C#N)[C@H](c2ccccc2-c2ccccc2)[C@@H]1CO, CO[C@H]1CN(C)C(=O)c2cc(NS(=O)(=O)c3ccccc3C)ccc2OC[C@H](C)N(C)C[C@H]1C, CO[C@H]1CN(C)C(=O)c2ccc(NS(=O)(=O)CC(F)(F)F)cc2OC[C@H](C)N(C)C[C@@H]1C, O=C(C[C@H]1C=C[C@H](NC(=O)Cc2ccccn2)[C@H](CO)O1)NCCc1ccccc1, CCC(=O)N1[C@H](CO)[C@H](c2ccccc2)[C@@H]1CN(CC)C(=O)c1cccc(F)c1, CCCNC(=O)Nc1ccc2c(c1)C(=O)N(C)C[C@@H](OC)[C@H](C)CN(C(=O)C1CCOCC1)[C@@H](C)CO2, CCCNC(=O)Nc1ccc2c(c1)C(=O)N(C)C[C@H](OC)[C@@H](C)CN(C(=O)C1CCOCC1)[C@H](C)CO2, COCC(=O)N1[C@H](C#N)[C@@H](c2ccccc2C2=CCCC2)[C@@H]1CO, CO[C@H]1CN(C)C(=O)c2cc(NC(C)=O)ccc2OC[C@H](C)N(Cc2ccncc2)C[C@@H]1C, CO[C@H]1CN(C)C(=O)c2cc(NC(C)=O)ccc2OC[C@H](C)N(Cc2ccncc2)C[C@H]1C

From PubChem BioAssay AID1159567 (Broad Institute, 2015)
